# Results reported in PubChem BioAssay AID456 (Sanford-Burnham Center for Chemical Genomics, 2006).
# The campaign covered roughly 10,000 compounds. About 25 (0.2%) were called active.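 Rule for the calls: active = top tenth filtered wells with inhibition above zero that passed visual or statistical confirmation; inactive = the rest, including hits rejected on review.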 Shown is part of a subset that was picked to be rich in actives. Entries with a potency or affinity are not part of this list.
# Assay: inhibitors of TNFa-induced VCAM-1 surface display, imaging, high-content imaging, pooled HUVEC, TNFa stimulus (AID 456);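 for inhibition: VCAM-1 immunofluorescence minus red nonspecific channel after plate median normalization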
# Conditions: HUVEC TNFa-induced VCAM-1 surface expression, immunofluorescence imaging;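 compounds screened at 5 µM final in the well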
row,Structure (SMILES),inhibition
1,COc1ccc2cc(C(c3nnnn3C(C)(C)C)N3CCc4ccccc4C3)c(=O)[nH]c2c1 (stereo unspecified),inactive
2,O=c1[nH]c(NCc2ccccc2)nc2c1CCCC2,inactive
3,CCOC(=O)c1sc(N)c(C(=O)OCC)c1COC(=O)C1CC(=O)N(Cc2ccco2)C1 (stereo unspecified),inactive
4,CC(=O)OCC(=O)[C@H]1CC[C@H]2[C@@H]3CCC4=CC(=O)CC[C@]4(C)[C@H]3CC[C@]12C,78.2% (active)
5,CCCN1CCN(CCCNC(=O)Cn2nc(-c3ccc(Cl)cc3)ccc2=O)CC1,inactive
6,CCOc1ccc2cc(C#N)c(SCC(=O)N3CCOCC3)nc2c1,inactive
7,CN(C)S(=O)(=O)c1ccc(C(=O)Nc2ccccc2C(=O)O)cc1,inactive
8,CCCCC(=NCCO)C1=C(O)C(C(=O)OC)C(C)(C)CC1=O (stereo unspecified),inactive
9,CCOc1ccc(-c2cc(C(=O)N3CCN(c4ccccn4)CC3)c3ccccc3n2)cc1,inactive
10,Cn1c(=O)c2c(nc(SCCCC#N)n2Cc2ccccc2F)n(C)c1=O,inactive
11,O=C(CSc1nnc(-c2cccnc2)o1)Nc1ccccn1,inactive
12,O=C(c1cnn2c(C(F)F)cc(-c3ccccc3)nc12)N1CCN2CCCC2C1 (stereo unspecified),inactive
13,O=C(CC1Oc2ccccc2NC1=O)NCCCN1CCOCC1 (stereo unspecified),inactive
14,CC(=O)Nc1nc(C)c(-c2csc(Nc3ccc(O)cc3)n2)s1,inactive
15,CCOCCCNC(=O)C1CCCN(S(=O)(=O)CC)C1 (stereo unspecified),inactive
16,CC1Cc2ccccc2N1C(=O)CSc1nnc2n1C(C)(C)Cc1ccccc1-2 (stereo unspecified),inactive
17,CC1CC(C)CN(Cc2nc3c(c(=O)n(C)c(=O)n3C)n2Cc2ccccc2Cl)C1 (stereo unspecified),inactive
18,O=C(c1csc2ccccc12)N1CCCCCC1,inactive
19,Cc1cn2c(-c3ccncc3)nnc2s1,inactive
20,COc1ccc(Cl)c(NC(=O)NCCN2CCN(c3ccccc3)CC2)c1,inactive
21,COc1ccccc1C(=O)Nc1ccc(S(=O)(=O)N2CCCC2)cc1,inactive
22,Cc1cc(NCCN2CCOCC2)n2nc(C)c(-c3ccccc3)c2n1,inactive
23,COc1cc(NS(=O)(=O)N2CCCC2)cc(OC)c1OC,inactive
24,Cc1cnc(C(=O)Nc2ccc(N3CCOCC3)cc2)cn1,inactive
25,CCOc1ccc(Nc2nc(Cc3nnc(SCC(N)=O)o3)cs2)cc1,inactive
26,CCOC(=O)c1cccc(NC(=O)CSc2nnc(-c3ccoc3C)n2CCOC)c1,inactive

row,Structure (SMILES),inhibition
1,COc1ccc2cc(CN(CCO)C(=O)c3ccccc3F)c(=O)[nH]c2c1,inactive
2,Cn1c(=O)c2c(nc(SCCCO)n2Cc2ccccc2Cl)n(C)c1=O,inactive
3,O=C(Nc1ccccc1N1CCN(C(=O)c2ccc(Cl)cc2)CC1)c1cc2ccccc2o1,inactive
4,CC1(C)C(c2ccccc2)=NC(c2ccccc2)N1O (stereo unspecified),inactive
5,Cn1c(=O)cc(OCCCC(=O)N2CCCCC2)c2ccccc21,102% (inactive)
6,COc1ccccc1N1CCN(C(=O)CSc2nc3ncnc(N)c3[nH]2)CC1,inactive
7,Cc1ccc2cc(C(c3nnnn3C3CCCC3)N3CCN(c4ccc(F)cc4)CC3)c(=O)[nH]c2c1 (stereo unspecified),inactive
8,COc1ccc(S(=O)(=O)Cc2ccc(C(=O)N3CCN(Cc4ccccc4)CC3)o2)cc1,inactive
9,O=C(CSc1nnnn1Cc1ccccc1)Nc1ccc2c(c1)OCO2,inactive
10,CCOC(=O)C1CCCN(C(=O)CNS(=O)(=O)c2ccc(Br)s2)C1 (stereo unspecified),inactive
11,O=S1(=O)C=C(Sc2nnc(-c3ccccc3)o2)c2ccccc21,inactive
12,Cc1cccc(N2CCN(C(=O)CCn3c(=S)[nH]c4cc5c(cc4c3=O)OCO5)CC2C)c1 (stereo unspecified),inactive
13,CCOC(=O)c1sc(NS(=O)(=O)c2ccc(NC(C)=O)cc2)nc1C,inactive
14,COc1ccccc1-c1noc(-c2ccco2)n1,inactive
15,Cc1ccc(-c2ccc(=O)n(CC(=O)NCCCN3CCCCC3C)n2)cc1 (stereo unspecified),inactive
16,COCCn1c(COc2ccc(Cl)cc2)nnc1SCC(N)=O,inactive
17,CCOc1ccc(-n2cc(C(=O)Nc3cccc(C)n3)c3cc(OC)c(OC)cc3c2=O)cc1,inactive
18,CCOC(=O)c1c(NC(=O)CSc2nnc(-c3cccnc3)o2)sc(C)c1C,inactive
19,Cc1cc(C)nc(SC2=CS(=O)(=O)c3ccccc32)n1,99.6% (inactive)
20,CN(c1ccccc1)C(c1ccc(F)cc1)c1nnnn1CC1CCCO1 (stereo unspecified),inactive
21,COc1ccc(C(N)=O)cc1N,inactive
22,CCOC(=O)N1CCC(N2C(=O)c3ccccc3C2Nc2ccccc2C)CC1 (stereo unspecified),inactive
23,COC(=O)c1cc(=O)n(Cc2ccc3c(c2)OCO3)c(=Nc2ccccc2)s1,96.4% (inactive)
24,N#CCCN(Cc1cccnc1)C(=O)Nc1ccc(Cl)c(Cl)c1,inactive
25,Cc1csc(NC(=O)CCCSc2nc3ccccc3s2)n1,inactive
26,c1cc2c(cc1Nc1nc(-c3ccc4c(c3)OCO4)cs1)OCCO2,inactive

row,Structure (SMILES),inhibition
1,Cc1ccc(S(=O)(=O)N2CCCC(c3nnc4n3-c3ccccc3SC4)C2)cc1 (stereo unspecified),inactive
2,COc1ccc2cc3cc(C(=O)NCC4CCCO4)oc3nc2c1 (stereo unspecified),inactive
3,COC(=O)c1ccccc1NC(=O)CSc1nc2c(c(=O)n(C)c(=O)n2C)n1C,inactive
4,O=C1c2oc3ccccc3c(=O)c2C(c2ccccn2)N1Cc1ccccc1 (stereo unspecified),inactive
5,CC(=O)[C@H]1CC[C@H]2[C@@H]3CCC4=CC(=O)CC[C@]4(C)[C@H]3CC[C@]12C,87.1% (inactive)
6,O=C(Nc1ccc(N2CCOCC2)c(Cl)c1)c1ccc(Br)o1,inactive
7,c1cc(C(c2nnnn2C2CCCC2)N2CCOCC2)ccn1 (stereo unspecified),inactive
8,C[C@]12CC[C@H]3[C@@H](CCC4=CC(=O)CC[C@@]43C)[C@@H]1CC[C@@H]2C(=O)CO,72.2% (inactive)
9,COc1ccc2oc(C)c(C(=O)Cn3ccnc3)c2c1,inactive
10,CCC(C)(C)n1nnnc1C(c1ccc(OC)c(OC)c1)N1CCN(c2ccccc2)CC1 (stereo unspecified),inactive
11,COC(=O)C1=C(C)n2nnnc2NC1c1ccc(Cl)cc1 (stereo unspecified),inactive
12,CCOC(=O)N1CCN(CC(O)COc2ccccc2C(C)CC)CC1 (stereo unspecified),inactive
13,Cc1ccc2oc(=O)c3cnn(CC(=O)N4CCCCC4C)c3c2c1 (stereo unspecified),inactive
14,O=C(NCCN1CCOCC1)c1ccc2c(c1)N(Cc1ccccc1)C(=O)CS2,inactive
15,COc1ccc(S(=O)(=O)NCC(=O)N(CC(=O)NCC2CCCO2)c2ccccc2C)cc1 (stereo unspecified),inactive
16,C=C(Cl)COC(=O)[C@H]1C2C=CC(C2)C1C(=O)O (stereo partly specified),inactive
17,CCN1C(=O)c2cccc3c(NC(=O)c4ccc5c(c4)OCCO5)ccc1c23,inactive
18,O=S(=O)(Nc1ccccn1)c1ccc(Oc2ccccc2)cc1,inactive
19,CC1=C(C(=O)OC2CCCCC2)C(c2ccc(C)o2)C2=C(CC(C)(C)CC2=O)N1 (stereo unspecified),inactive
20,CC1(C)CC(CCNC(=O)c2ccco2)CC(C)(C)N1,inactive
21,CC1(C(=O)NC2CCCCC2)CCC(=O)N1Cc1cccs1 (stereo unspecified),inactive
22,Cc1occc1C(=O)N1CCN(Cc2ccccc2)CC1,inactive
23,Cc1ccc2nc(C(F)(F)F)c(C#N)c(N)c2c1,74.6% (active)
24,CC(=O)Nc1ccc(Cc2ccncc2)cc1,inactive
25,Cc1ccc(-c2[nH]nc3c2C(c2ccc(OC(=O)N4CCOCC4)cc2)C(C#N)=C(N)O3)cc1 (stereo unspecified),inactive
26,COc1ccc(N2CCN(Cc3nc(-c4ccc(Cl)cc4Cl)no3)CC2)cc1,inactive

row,Structure (SMILES),inhibition
1,CCOc1ccc2ccccc2c1C(=O)N1CCN(c2ccccc2)CC1,inactive
2,CN(C)CCCN1c2ccccc2Sc2ccccc21,inactive
3,CC1CCc2nn(CC(=O)NCc3ccc4c(c3)OCO4)cc2C1 (stereo unspecified),inactive
4,O=C(Nc1ccc(N2CCOCC2)c(F)c1)c1ccncc1,inactive
5,CS(=O)(=O)N1CCN(c2ccccc2NC(=O)c2cccs2)CC1,inactive
6,O=C(/C=C1\NC2(CCCC2)Cc2ccccc21)N1CCOCC1,inactive
7,COc1ccccc1N1CC(C(=O)Nc2cccc(C(=O)O)c2)CC1=O (stereo unspecified),inactive
8,CCOC(=O)CNC(=O)c1c(C)nn(-c2ccccc2)c1Cl,inactive
9,COc1ccc(Cn2c(N)c(C#N)c3nc4ccccc4nc32)cc1OC,inactive
10,CCC(c1c(C)n(C)n(-c2ccccc2)c1=O)c1c(C)n(C)n(-c2ccccc2)c1=O,inactive
11,CCOc1ccc(C(c2nnnn2Cc2ccccc2)N2CCN(C(=O)c3ccco3)CC2)cc1 (stereo unspecified),inactive
12,O=C(NCc1ccccc1)C1CCCN1S(=O)(=O)c1cccc2cccnc12 (stereo unspecified),inactive
13,CCOC(=O)c1sc(Nc2nc3c(OC)cccc3s2)nc1C,inactive
14,Cc1ccc(CCSCC(=O)O)cn1,inactive
15,CCS(=O)(=O)c1nc2ccccc2n1Cc1ccccc1Cl,inactive
16,C=CCSC1=C(C#N)C(c2ccccc2OCC)CC(=O)N1 (stereo unspecified),inactive
17,O=C(NCC1CCCO1)c1ccc(C(=O)NCC2CCCO2)cc1 (stereo unspecified),inactive
18,Cn1c(=O)c2c(nc(SCCCC#N)n2Cc2c(F)cccc2Cl)n(C)c1=O,72.9% (active)
19,CCOC(=O)CSc1nc2ccccc2c(=O)n1CCN1CCOCC1,inactive
20,COc1ccc(C)cc1-n1c(N)c(C#N)c(C#N)c1-c1ccc(OC)c(OC)c1OC,77% (active)
21,O=S(=O)(c1ccc2ccccc2c1)N1CCCCC1,inactive
22,CCOC(=O)N1CCC(N2C(=O)c3ccccc3C2Nc2cc(Cl)c(OC)cc2OC)CC1 (stereo unspecified),72.7% (active)
23,Cc1ccc(NC(=O)CCC(=O)O)cc1F,inactive
